In PubChem BioAssay (NCI):
About 83,000 compounds went through this panel and 20% of them were active in at least one assay; those are over-represented in the sample as a whole.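 Negative percent growth values reflect cell death: -40 means 40% of the cells present at the start died, and -100 means all died.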 Calls of active or inactive are those of the source. The calls were made as follows: active = growth percent below 10; inactive = the rest.

Key:
Experiment in all cases: NCI-60 one-dose screen, 48 h (100 = growth as untreated, 0 = no growth, -100 = all killed)
[1] = system: SK-MEL-2 melanoma; conditions: 10 µM unless noted
[2] = system: EKVX NSCLC; conditions: 10 µM unless noted
[3] = system: SN12C renal; conditions: 10 µM unless noted
[4] = system: UO-31 renal; conditions: 10 µM unless noted
[5] = system: TK-10 renal; conditions: 10 µM unless noted
[6] = system: ACHN renal; conditions: 10 µM unless noted
[7] = system: CAKI-1 renal; conditions: 10 µM unless noted
[8] = system: A498 renal; conditions: 10 µM
[9] = system: CCRF-CEM leukemia; conditions: 10 µM unless noted
[10] = system: MOLT-4 leukemia; conditions: 10 µM unless noted
[11] = system: SR leukemia; conditions: 10 µM unless noted
[12] = system: RPMI-8226 leukemia; conditions: 10 µM unless noted
[13] = system: OVCAR-8 ovarian; conditions: 10 µM unless noted
[14] = system: OVCAR-5 ovarian; conditions: 10 µM unless noted
[15] = system: OVCAR-4 ovarian; conditions: 10 µM unless noted
[16] = system: SK-OV-3 ovarian; conditions: 10 µM unless noted
[17] = system: IGROV1 ovarian; conditions: 10 µM unless noted
[18] = system: OVCAR-3 ovarian; conditions: 10 µM unless noted
[19] = system: HS 578T breast; conditions: 10 µM unless noted
[20] = system: HL-60(TB) leukemia; conditions: 10 µM unless noted

Measured: growth

C[C@]12CC[C@H]3[C@@H](CC[C@]4(O)C[C@@H](O[C@@H]5O[C@H](CO)[C@@H](O[C@@H]6OC[C@@H](O)[C@H](O)[C@H]6O)[C@H](O)[C@H]5O)CC[C@]34C=O)[C@@]1(O)CC[C@@H]2C1=CC(=O)OC1
inactive: [12] 10% | [14] 31.1% | [17] 18.6%
active: [1] -32.6% | [2] -59.9% | [3] -32.1% | [4] 6.18% | [5] -6.98% | [6] -34.3% | [7] -5.08% | [8] -9.04% | [9] -14.5% | [10] -36.3% | [11] -31.7% | [13] 2.06% | [15] 2.78% | [16] -3.1% | [18] -34.5% | [19] 8.83%

CN1CCCCC1C(C)(O)c1ccccc1 (configuration not stated)
inactive: [1] 106% | [2] 96.3% | [3] 102% | [4] 92.5% | [5] 94.9% | [6] 108% | [7] 96.4% | [8] 101% | [9] 112% | [10] 102% | [11] 113% | [12] 114% | [14] 94.2% | [15] 99.8% | [16] 97.8% | [17] 99.8% | [18] 111% | [19] 108%

CCOc1ccccc1C(=O)OCC(Cl)(Cl)Cl
inactive: [1] 116% | [2] 109% | [3] 102% | [4] 94.4% | [5] 99.6% | [6] 111% | [7] 98.7% | [8] 88.5% | [9] 104% | [10] 105% | [11] 93.9% | [12] 107% | [13] 102% | [14] 109% | [15] 111% | [16] 106% | [17] 106% | [18] 109% | [19] 97.9%

COc1cc2c(cc1OCCCCn1c(-c3cccs3)nc3ccccc31)N=C[C@@H]1CCCN1C2=O
active: [1] -52.4% | [2] 4.43% | [3] 2.49% | [4] -58.3% | [5] -22.8% | [6] -10% | [7] -22% | [8] -53.9% | [9] -25.7% | [12] -46.8% | [13] -0.203% | [14] 0.96% | [15] -21.3% | [18] -10.9% | [19] -5.13%
inactive: [10] 20.8% | [11] 32% | [16] 24.9%

CCCCN(CCCC)P(=O)(Oc1ccccc1)Oc1ccccc1
inactive: [1] 43.4% | [2] 59% | [3] 59.9% | [4] 42.2% | [5] 78.5% | [6] 80.8% | [7] 32.4% | [8] 93.8% | [20] 32.5% | [9] 61.9% | [12] 54.4% | [13] 84.1% | [14] 94.1% | [15] 51.5% | [16] 66.7% | [17] 57.3% | [18] 87.2% | [19] 85.3%

CCCCCN(CCCCC)CC(O)c1cc(Cl)ccc1OC (configuration not stated)
active: [12] 0.775% | [17] 2.26%
inactive: [1] 32.8% | [2] 52.4% | [3] 52.7% | [4] 25.2% | [5] 73.1% | [6] 43.9% | [7] 28.7% | [8] 37.4% | [20] 55.4% | [10] 34.9% | [13] 63.1% | [14] 53.7% | [15] 42.9% | [16] 53.6% | [18] 28.6% | [19] 50.1%

Cc1c(NS(=O)(=O)c2ccccc2)ccc([N+](=O)[O-])c1Cl
inactive: [1] 65.1% | [2] 65.3% | [3] 58.6% | [4] 45.1% | [5] 77% | [6] 69.7% | [7] 47.8% | [8] 59.3% | [9] 64.3% | [10] 73.6% | [11] 73.8% | [12] 42.4% | [13] 74.6% | [14] 89.1% | [15] 47.3% | [16] 71.3% | [17] 72.5% | [18] 42.2% | [19] 64.4%

N#CC1(c2ccccc2)CCN(Cc2ccccc2)CC1
inactive: [1] 99.6% | [2] 96.2% | [3] 114% | [4] 108% | [5] 88.4% | [6] 98% | [7] 94.7% | [8] 64.8% | [20] 102% | [9] 86.3% | [12] 77% | [13] 104% | [14] 98% | [15] 113% | [16] 107% | [17] 115% | [18] 101% | [19] 96.3%

COc1ccc(/C=C\c2cc(OC)c(OC)c(OC)c2)cc1NC(=O)/C=C/c1cc(OC)c(OC)c(OC)c1
inactive: [1] 47% | [2] 61.6% | [3] 71.6% | [4] 31.9% | [5] 82% | [6] 53.9% | [7] 31.5% | [20] 15.7% | [9] 39.2% | [12] 63.8% | [13] 68.8% | [14] 77.6% | [15] 66.1% | [17] 62.4% | [18] 47.7% | [19] 51.8%
active: [8] -3.68% | [16] 3.82%

NC(=O)C(Br)c1ccccc1 (configuration not stated)
inactive: [1] 83.9% | [2] 109% | [3] 88.7% | [4] 102% | [5] 91.2% | [6] 87.2% | [8] 87.4% | [9] 60.6% | [10] 74.2% | [11] 46.1% | [12] 96.6% | [13] 90.8% | [14] 114% | [15] 89.6% | [16] 117% | [17] 80.3% | [18] 91.9% | [19] 103%
active: [7] -46%

C[C@]12CCc3nc(Nc4ccccc4F)sc3C1=CC[C@@H]1[C@@H]2CC[C@]2(C)C(=O)CC[C@@H]12
active: [6] 9.9%
inactive: [1] 92.8% | [2] 94.4% | [3] 69.5% | [4] 64.8% | [5] 35.7% | [7] 65.4% | [8] 90.6% | [9] 26.6% | [10] 14.2% | [11] 11.4% | [12] 15% | [13] 70.8% | [14] 76.5% | [15] 73.9% | [16] 72.6% | [17] 61.8% | [18] 29.2% | [19] 67.8%

CNC12C3C4C1C1C2C3C41C(=O)N[C@H](C(=O)N(C)[C@H](C[C@@H](OC(C)=O)c1nc(C(=O)N[C@@H](Cc2ccccc2)C[C@H](C)C(=O)OC)cs1)C(C)C)C1CC1 (some centres not stated)
active: [20] -34.9% | [9] -1.11% | [11] -12.7% | [12] -6.94% | [18] -32.9%
inactive: [1] 25.4% | [2] 30.9% | [3] 31.5% | [4] 36.3% | [5] 23.4% | [6] 23.2% | [7] 87.9% | [8] 21.3% | [13] 20.1% | [14] 56.6% | [16] 40.7% | [17] 17% | [19] 32.3%

COC(=O)C12CC(NC(=O)c3csc([C@@H](C[C@H](C(C)C)N(C)C(=O)[C@@H](NC(=O)[C@H]4CCCCN4C)C4CC4)OC(C)=O)n3)(C1)C2
active: [8] -5.31% | [20] -44% | [16] 3% | [18] -25.2%
inactive: [1] 34.7% | [2] 59.8% | [3] 37.9% | [4] 48.5% | [5] 39.2% | [6] 33.6% | [7] 38.6% | [9] 17.2% | [11] 17.5% | [12] 22.9% | [13] 19.3% | [14] 35.7% | [15] 43.5% | [17] 29.5% | [19] 33.1%

COc1cc([N+](=O)[O-])c2nc(C)ccc2c1[N+](=O)[O-]
inactive: [1] 102% | [2] 112% | [3] 89% | [4] 74.9% | [5] 122% | [6] 89.5% | [7] 104% | [8] 121% | [9] 91.3% | [10] 98.2% | [11] 82.2% | [12] 80.7% | [13] 89.1% | [14] 131% | [15] 103% | [16] 119% | [17] 109% | [18] 44.2% | [19] 106%

COC1CC2c3ccccc3C1C(C)=[N+]2C (configuration not stated)
inactive: [1] 91.8% | [2] 97.4% | [3] 94.1% | [4] 94% | [5] 98.8% | [6] 99.3% | [7] 69.3% | [8] 80.8% | [9] 76.7% | [10] 101% | [11] 105% | [12] 75.3% | [13] 96.6% | [14] 93.8% | [15] 83.7% | [16] 105% | [17] 92.5% | [18] 102% | [19] 105%

O=C1C2C(C(=O)[N]1[Hg][c]1cccs1)C1(Cl)C(Cl)=C(Cl)C2(Cl)C1(Cl)Cl (configuration not stated)
inactive: [1] 54.6% | [2] 34.5% | [5] 49.9% | [8] 124% | [13] 11.9% | [14] 13.7% | [15] 37.3% | [16] 102% | [19] 42%
active: [3] -46.9% | [4] -29.8% | [6] -35.7% | [7] 1.56% | [9] -14.1% | [10] 3.08% | [11] 1.72% | [12] -11.4% | [17] 0.499% | [18] -91.1%
